Most compounds without a hit are left out; they make up all but 5.9% or so of the library.
Rtt109 HAT inh: inhibitors of C. albicans Rtt109/Vps75 HAT, primary screen, biochemical, ThioGlo CoA-SH fluorescence, plate reader. Histone acetyltransferase RTT109 (Candida albicans (strain SC5314 / ATCC MYA-2876)), …. purified Rtt109/Vps75, 4 h. inhibition, % at 34.9 µM. 0.16% of 330,000 active. AID 540336, 2011;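 active = inhibition of at least 50% in every replicate; inconclusive = best replicate reaches 50% inhibition but some replicates fall short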
ABHD5-PLIN5 inh: ABHD5-PLIN5 interaction inhibitors, primary screen, cell lysate, split luciferase complementation, luminescence | Perilipin-5 (Homo sapiens) + 1-acylglycerol-3-phosphate O-acyltransferase ABHD5 (Homo … | AID 602281, 2012 | inhibition, % at 4 µM | 0.78% of 360,000 active | Split G. princeps luciferase complementation, 4 h;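 active = inhibition above the mean inhibition across every tested compound plus 3 SD, cut at about 22% in these data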;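 note: 0% = DMSO only wells and the 100% control is not disclosed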
ALR inh: inhibitors of human ALR sulfhydryl oxidase, primary screen, biochemical, H2O2 detection, HRP-luminol luminescence, single point. FAD-linked sulfhydryl oxidase ALR (Homo sapiens), P55789. purified ALR, DTT oxidation. inhibition, % (no concentration beside the values). 3.8% of 290,000 active. AID 485317, 2010;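 active = mean replicate inhibition above about 79%, with every replicate also reaching it, limit read from the data; inconclusive = only one of the two criteria met; inactive = mean below limit and not every replicate reaching it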
Target sequence (P55789 whole entry, looked up): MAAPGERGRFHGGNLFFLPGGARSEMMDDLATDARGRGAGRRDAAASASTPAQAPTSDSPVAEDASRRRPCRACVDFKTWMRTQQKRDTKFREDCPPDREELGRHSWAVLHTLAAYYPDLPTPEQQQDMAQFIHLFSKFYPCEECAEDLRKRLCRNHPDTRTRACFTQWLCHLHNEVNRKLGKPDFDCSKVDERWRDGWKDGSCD
rCAG binder: binders of r(CAG) RNA repeats, primary screen, biochemical, fluorescence; r(CAG) RNA repeat, TO-PRO-1 dye displacement fluorescence; inhibition, % at 3 µM; 1.3% of 370,000 active;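 active = inhibition above the plate cutoff, the mean of all test compounds on that plate plus 3 SD, cut at about 35% in these data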;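 note: 0% = DMSO alone and 100% = 100 µM mitoxantrone as full dye displacement; higher means more dye released from RNA so lower well fluorescence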
PRMT1 FP inh: PRMT1 methyltransferase inhibitors, primary screen, biochemical, fluorescence polarization | Protein arginine N-methyltransferase 1 (Homo sapiens), Q99873 | recombinant PRMT1, activity-based probe fluorescence polarization | inhibition, % at 2.79 µM | 1.3% of 370,000 active | AID 652257, 2013;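 active = inhibition above about 21% made by adding two undisclosed values, limit read from the data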
Target sequence (Q99873 whole entry, looked up): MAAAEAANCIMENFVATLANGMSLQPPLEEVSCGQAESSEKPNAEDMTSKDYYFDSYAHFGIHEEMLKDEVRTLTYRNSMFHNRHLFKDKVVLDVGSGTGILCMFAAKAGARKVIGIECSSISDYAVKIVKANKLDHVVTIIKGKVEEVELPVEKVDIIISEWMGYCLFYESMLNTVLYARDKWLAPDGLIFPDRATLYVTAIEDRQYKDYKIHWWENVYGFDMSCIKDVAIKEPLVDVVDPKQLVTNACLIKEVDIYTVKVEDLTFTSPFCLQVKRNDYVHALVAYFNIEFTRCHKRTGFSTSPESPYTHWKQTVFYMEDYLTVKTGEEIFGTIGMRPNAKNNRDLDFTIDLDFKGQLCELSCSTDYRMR
LANA-H2A inh: blockers of LANA interaction with H2A/H2B – biochemical, FP readout, HTS, primary screen; Protein LANA1 (Human herpesvirus 8 type P (isolate GK18)), Q9QR71; cell-free LANA-H2A/H2B peptide, fluorescence polarization; inhibition, % (test concentration not listed); 0.6% of 320,000 active; in the data active = inhibition mostly above about 10%, no sharp cut-off; inactive = mostly below about 6.7%
* = called active by the depositor; ? = inconclusive; . = no result given.

SMILES	Rtt109 HAT inh	ABHD5-PLIN5 inh	ALR inh	rCAG binder	PRMT1 FP inh	LANA-H2A inh
O=C(NC1CCCCCCC1)c1ccc2c(c1)OCO2	1	0	3	-2	-2	0
CC(=O)Nc1cccc(-c2ccnc3c2CC(C)(C(=O)Nc2cccnc2)O3)c1 (stereo not given)	.	1	.	-2	-7	.
CC1CC(Nc2ccccc2)c2ccccc2N1C(=O)c1ccco1 (stereo not given)	.	12	99*	1	6	1
COCc1[nH]nc2c1C(c1ccc(F)cc1)N(c1ccc(OC)cc1)C2=O (stereo not given)	.	.	.	3	-6	.
CC1(C)CC(=O)C2=C(C1)OC(N)=C(C#N)C2c1ccccc1[N+](=O)[O-] (stereo not given)	-15	-20	11	-12	23*	11
C[C@H]1CN([C@@H](C)CO)C(=O)CCCn2cc(nn2)CO[C@@H]1CN(C)C(=O)CCC(F)(F)F	.	-7	.	0	-4	.
COc1ccc2c(c1)N(C)/C(=C/c1cccc[n+]1C)S2	-11	4	97*	-23	4	-99
COc1cccc(Nc2ccccc2C(=O)O)c1	3	0	99*	4	2	2
CCOC1=C2CN(S(=O)(=O)c3ccc(C)cc3)C(c3ccc(CC)cc3)CC2n2c(=O)n(-c3ccccc3)c(=O)n2C1 (stereo not given)	.	7	.	11	-6	.
COCCN1C(=O)CSCC1(C)C(=O)Nc1ccc2c(c1)OCCO2 (stereo not given)	.	-5	.	3	0	.
CCn1ncc(CN2CCC(n3nccc3NC(=O)c3ccccc3Cl)CC2)c1C	.	-1	.	-1	-4	.
C#CC1c2ccccc2CCN1CC=C (stereo not given)	.	.	.	1	-4	.
O=C(CN1C(=O)C2C3C=CC(C3)C2C1=O)NCc1ccc2c(c1)OCO2 (stereo not given)	9	0	-3	-1	1	19*
CCOC(=O)CN1C(=O)S/C(=C/c2ccc(N3CCCCC3)o2)C1=O	11	14	17	-15	-2	-3
COc1ccc(CNc2ncc(-c3ccccc3)n2C)cc1	12	-2	42	-4	5	-1
Cc1ccc(O)c(N)c1	-14	1	32	.	.	-44
COC(=O)[C@]12C[C@H](CC(=O)NCC34CC5CC(CC(C5)C3)C4)C(=O)N(CCC3=CCCCC3)C1=C[C@H](C(C)(C)C)O[C@@H]2C	.	.	.	2	-5	.
CC(C)OC(=O)c1cn(-c2ccccc2)nc1-c1ccco1	6	18	14	23	23*	-473
O=C(CN(C(=O)c1csnn1)c1cccc2ccccc12)NCc1ccc(F)cc1	3	6	-5	2	0	20*
CCOC(=O)[C@]12CCC=C1N(CCC1=CCCCC1)C(=O)[C@H](CC(=O)N1CCOCC1)C2	.	-5	.	2	-4	.
CCOC(=O)c1c(CNCCN(CC)CC)n(C)c2cc(Br)c(OC)cc12	65*	19	-19	0	-2	2
O=C(O)Cn1cc(/C=C/[N+](=O)[O-])c2ccccc21	.	15	-1	8	1	3
C=C(O[C@H]1[C@H](O)CC=C(C(=O)O)[C@@H]1O)C(=O)O	.	.	.	1	-6	.
CC(=O)Oc1cc2cccc(OC(C)=O)c(=O)c2c(OC(C)=O)c1OC(C)=O	?	1	99*	.	.	2
C=CCn1c(Cc2cccs2)nnc1SCC(=O)Nc1ccc2c(c1)OCO2	.	.	.	3	3	.
SMILES	Rtt109 HAT inh	ABHD5-PLIN5 inh	ALR inh	rCAG binder	PRMT1 FP inh	LANA-H2A inh
CCc1nnc(N2C(=O)c3ccc(Oc4ccc([N+](=O)[O-])cc4)cc3C2=O)s1	4	0	93*	25	-1	0
COc1ccc(/C=N/NC(=O)c2cc(C3CC3)[nH]n2)cc1OC	0	-8	.	-1	2	-6
COc1cc(-c2csc(N3CCC(C(N)=O)CC3)n2)cc(OC)c1OC	.	.	.	.	-2	.
CC(C)OCCCn1c(-c2ccco2)nc2nc3ccccc3nc21	-5	15	98*	9	20	-1
Oc1ccc(-c2csc(Nc3ncccn3)n2)c(O)c1	8	-2	17	8	-3	-5
CCOC(=O)C1CCCN(c2c(NCCCN(C)c3ccccc3)c(=O)c2=O)C1 (stereo not given)	5	-7	99*	1	1	2
Cc1ccc2[nH]c(-c3cccc(N)c3)cc2c1	6	11	98*	15	2	-2
COC(=O)C1=C(C)N(C)C(=NCC2CC2)NC1c1ccc(Cl)cc1 (stereo not given)	.	.	.	6	0	.
Cc1c(NC(=O)CSc2nc3ccccc3s2)c(=O)n(-c2ccccc2)n1C	18	-2	99*	-2	1	-1
Cc1ccc(NC(=O)CN2C(=O)N/C(=C/c3ccco3)C2=O)cc1	5	11	8	21	17	0
O=C(CSc1nnc(CNC(=O)c2cccs2)o1)NCCc1ccccc1	-5	5	9	-2	0	36*
CN(C(=O)c1cccc(NC(=O)c2ccco2)c1)c1ccccc1	2	-2	.	-5	7	3
CCOc1ccccc1C1C(C#N)=C(N)Oc2cc(N)ccc21 (stereo not given)	1	6	98*	24	8	-6
Fc1ccccc1-c1ccc(/C=N/Nc2nc3ccccc3[nH]2)o1	-7	-5	22	18	2	0
COC(=O)[C@]12CCCCC=C1N(CCC1=CCCCC1)C(=O)[C@H](CC(=O)NCCCCc1ccccc1)C2	.	9	.	9	4	.
CN(CCO)c1cnccn1	0	-1	-4	2	-1	14*
CCC(=O)N1CCc2cc(S(=O)(=O)CCC(=O)Nc3nc(C)cs3)ccc21	1	5	99*	1	1	-4
Cc1nn(C)c(C)c1CCC(=O)N1CCCC(Nc2ccc(C(C)C)cc2)C1 (stereo not given)	8	-1	51	-7	-5	-3
